Values joined by “and” are separate entries in the source; they are usually repeats but may differ in a detail not shown here. Equal values may be shown once. Results filed as inconclusive are left out. Where a structure was tested more than once in an assay, its records may differ in their call. Active and inactive are the calls of the source. The call rests on the fitted dose curve; in most records, active means well fitted cell-killing curve with a large enough effect in the repeat runs; inconclusive means weak or mixed curves, or effect the other way; inactive means no such curve, though single readings can be large or run the other way.
Assay: qHTS assay to identify small molecule antagonists of the thyroid receptor (TR) signaling pathway - cell viability counter screen (AID 743064); further: nearly all actives have a fitted effect of over 50% in size
Details: GH3.TRE-Luc viability, CellTiter-Fluor, 24 h; series mostly up to 70.3 µM; activity change, negative = cytotoxic: at the top concentration
Procedure, shortened: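 GH3.TRE-Luc cells, 4 h pre-plating; cpd + T3 1 nM final; 37 °C 23.5 h; CellTiter-Fluor 30 min; fluorescence read.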
On the % scale 0 is the no-effect control and ±100 the full control effect; potency means the concentration at half of the fitted maximal effect.

Row | Structure (SMILES) | Potency | activity change, negative = cytotoxic
1 | CCn1cc[n+](C)c1 | inactive | 
2 | COC(=O)C(Br)CBr (stereo unspecified) |  | 10.2% (inactive)
3 | CCN(C)N=O |  | 5.89% (inactive)
4 | CC(C)(C)c1cc([N+](=O)[O-])cc([N+](=O)[O-])c1O | 8.61 µM (active) | 
5 | O=C(O)CC(Cl)C(=O)O (stereo unspecified) |  | -31.2% [at 95 µM] (inactive)
6 | CCOc1nc(F)cc2nc(S(=O)(=O)Nc3c(Cl)cccc3Cl)nn12 |  | -16.9% (inactive)
7 | O=C(CBr)OCc1ccccc1 |  | 3.48% (inactive)
8 | C=CC(=O)OC(C)(C)C |  | 5.62% (inactive)
9 | C(=NC1CCCCC1)=NC1CCCCC1 | inactive and 27.3 µM (active) | 
10 | Cn1cc[n+](C)c1 (tested in a mixture with another compound) |  | 29.9% [at 95 µM] (inactive)
11 | O=[Se]=O |  | -10.4% (inactive)
12 | ClCCCCBr |  | -1.97% [at 95 µM] (inactive)
13 | CC(O)(CS(=O)(=O)c1ccc(F)cc1)C(=O)Nc1ccc(C#N)c(C(F)(F)F)c1 (stereo unspecified) | inactive | 
14 | O=C(O)C(F)(F)C(F)(F)C(F)(F)C(F)(F)C(F)(F)C(F)(F)C(F)(F)C(F)(F)C(F)(F)C(F)(F)F |  | 1.19% (inactive)
15 | COc1c(C(C)(C)C)cc([N+](=O)[O-])c(C)c1[N+](=O)[O-] |  | -21.3% (inactive)
16 | N#CCc1ccccc1 |  | -6.66% [at 95 µM] (inactive)

— PubChem BioAssay (Tox21)
